Assay results taken from the supplement of paper PMC4188521.

Each target was assayed with CCc1cnn2c(NCc3ccc[n+]([O-])c3)cc(N3CCCC[C@H]3CCO)nc12 [dinaciclib] (assay: cell viability remaining relative to DMSO control; higher = less cytotoxic (more viable cells)). Settings: 100 nM; 24 h.
Experimental: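 Solid tumor cell lines were treated with dinaciclib (100 nM) for 24 hr. Viability was measured by CellTiter-Glo ATP luminescence and expressed as % of DMSO-treated control wells (mean of 2-6 plates, triplicate wells per plate).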

Target | cell viability remaining
OAW28 | 63.1%
CAMA1 | 51.8%
OVISE | 94.6%
H82 | 12.6%
HUTU80 | 27.1%
EN | 51.9%
SKLU1 | 82.6%
HEC1A | 49%
SNU16 | 52.2%
SJSA1 | 66.7%
DU145 | 81.7%
H1838 | 90.6%
WM115 | 69.1%
COLO792 | 8.9%
H4 | 34.1%
COLO320DM | 17.1%
MFE296 | 47.4%
RMGI | 83.4%
SNU1 | 50.8%
NCI-H2110 | 56.9%

Target | cell viability remaining
DV90 | 56.2%
EFO27 | 106%
MDAMB231 | 57.6%
HCC1428 | 19.7%
HCT116 | 55.4%
DU4475 | 72.3%
HEC1B | 94.1%
COV362 | 81%
SKOV3 | 81.1%
SW900 | 74.3%
UACC62 | 57.1%
H146 | 86.5%
A204 | 40.8%
HCC44 | 85.8%
H2228 | 36.4%
CHP212 | 19.7%
HS695T | 72.9%
SKUT1 | 74.7%
U87MG | 63%
SNGM | 98.3%
